The sequences below were run against T1, ETS1 (UniProt P14921) (assay: ETS1 binding intensity (PBM fluorescence), ETS1 alone (arbitrary fluorescence units); higher = stronger binding). Conditions: ETS1 concentration 1 nM; RUNX1 concentration 0 nM.
T1 sequence: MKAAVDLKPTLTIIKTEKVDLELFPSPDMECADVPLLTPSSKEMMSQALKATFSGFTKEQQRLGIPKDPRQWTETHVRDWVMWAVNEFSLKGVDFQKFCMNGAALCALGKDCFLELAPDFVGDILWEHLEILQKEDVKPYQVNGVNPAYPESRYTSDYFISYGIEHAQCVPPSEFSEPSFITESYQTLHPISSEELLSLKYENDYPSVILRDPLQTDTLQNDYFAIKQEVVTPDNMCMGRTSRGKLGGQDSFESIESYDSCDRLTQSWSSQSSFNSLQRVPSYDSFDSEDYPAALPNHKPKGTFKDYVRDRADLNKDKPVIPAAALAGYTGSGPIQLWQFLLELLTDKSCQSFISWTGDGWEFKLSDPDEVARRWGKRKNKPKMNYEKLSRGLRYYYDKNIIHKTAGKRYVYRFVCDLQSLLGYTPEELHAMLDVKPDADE
With ATGGCGGAGCGGAAGTCCCAGCCACAACGCGAAAAG the ETS1 binding intensity was 3810. CCCACTGATAAGACAGGATGTGGTAAAGAAGCCAGC gave an ETS1 binding intensity of 5700. With AGCCGCCACTTCCTGTCTCTGCGGGTGCATGCTCTT the ETS1 binding intensity was 3730. Sequence CCTGTACGGAAGCTACTCTGGTTTCATGTGGTTTCA has an ETS1 binding intensity of 441. Work on GCCACAGCCGGAAGCAGGCTGACCACAAGTGCTAAG yielded an ETS1 binding intensity of 1880. Work on CCCTGGACGGGAAGCGGCGGCCAGATCCGCAAGCCC yielded an ETS1 binding intensity of 584. In the case of TACGTCACTTCCGGGCCGCCGTCCTGCGGGCAAGGG, the ETS1 binding intensity is reported as 2570. In the case of GGTTCTCTAGGGAGAGGATGTGGGTTTGTCTCTGGG, the ETS1 binding intensity is reported as 1820. Work on GTGCTAAGTGAGGAAGTGCAGTTTACCGCACGGTGG yielded an ETS1 binding intensity of 839. GAAGAGAAAGGAAACGGCTCGCGGTTTCTGGGGTTC showed an ETS1 binding intensity of 822. CCTCGCCCCCTTCCGCACCCACCCCACCGCGCTCCG was tested, and the ETS1 binding intensity was 807. In the case of GCGCAGGTCCCGGATGTTGCGGACAGTATGAGGCAA, the ETS1 binding intensity is reported as 3250. GGGGCTGGGAAAGGATGTGGTAAGGGCCAGTCAGTC was tested, and the ETS1 binding intensity was 884. Sequence TGGTGCCAAACATCCGCTAGCCACAGAAAAACCGAC has an ETS1 binding intensity of 778. In the case of GGGAGGCCCCATCCTGTGTGGCTGTGGCTTTTGCCT, the ETS1 binding intensity is reported as 414. GTTCAGCGGACGGCTTCCTGCGGCTTGCTGGGGCCG gave an ETS1 binding intensity of 361. In the case of TTGACTCGGGAATGTCCGGTCGTGGTAAGCAGGGTG, the ETS1 binding intensity is reported as 770. With GGCCGGGGGCAGGAAGCTGCGGCGCTGGCTCCCCCC the ETS1 binding intensity was 2510. GATGGTGTCTTTTGGGGATGTGGGTTTGGGGGATGG was tested, and the ETS1 binding intensity was 564. For CTTAGTGTTTGAGGATGTGGGTTTTACAATCAGATC, the ETS1 binding intensity was 845. CAACGGCGTAGCCGGAAGTCAGTGGTTTTCGCCCCA gave an ETS1 binding intensity of 12100. AGTGGATAGCACTTCCTTCTCTTACCACAGTTCCTT showed an ETS1 binding intensity of 365. GCTGCAAGGCGGAAGCAGCGCGGTCGGACGGGCATG was tested, and the ETS1 binding intensity was 1650. CTGCCTTTCCTGCTAGGGTACAAACCACAGCCTTAG showed an ETS1 binding intensity of 369. Sequence GTGGGTTTAGGATATGGGTGTGGTTTCTAATTGTCT has an ETS1 binding intensity of 428. In the case of CACCCTCAACTTCCTGACCCATAAACCACAAGCTAT, the ETS1 binding intensity is reported as 468. AAGAGGAAGTCCCAAATTGCTTTTTAACCACCAACA was tested, and the ETS1 binding intensity was 522. In the case of ACAGAGAAGCTTCCTATTGTGGGATTCACCACCACC, the ETS1 binding intensity is reported as 623. ACAAAGAAACCTACATCCTAAGCCACAGAATACAGC gave an ETS1 binding intensity of 545. With AAACCCTGAGTAATCGGAAGTGGTTAGGAGTGAGAG the ETS1 binding intensity was 2190. With CACCTCAGCTTCCTGTGTAGCTGGGACCACAGGCAT the ETS1 binding intensity was 687. Sequence GCCCAGTTCTCGCATCCGGTCTGCGGCGCGCTCGGG has an ETS1 binding intensity of 4380. TTCATCTCTCACTTCCTGTGGTGACGGCTGACGGGG showed an ETS1 binding intensity of 4120. TGGAGTGAAGCGGCTTCCTTGCGGTTGTGTGCGTGT was tested, and the ETS1 binding intensity was 403. With AGGCCTCGCTTCCTCTCCTGACCACACCCTGCAGCT the ETS1 binding intensity was 446. CCTCCTCCAGACCATCCTGGAAACCACTGCCGTTCT gave an ETS1 binding intensity of 561. In the case of TGGAGAGCACAGGAAGTGGCCCACAGCCCAGGCCAA, the ETS1 binding intensity is reported as 5790. For AAAAAGCCGGATGTGAAGGCTGTGGTTCTCAACCCG, the ETS1 binding intensity was 2880. Sequence ATGTTTGGGGCCGGAAGTGGGTTGGAGGTGTGGCGG has an ETS1 binding intensity of 24700. Work on AGTTGGTTCCTTCCGGTGGGTTTGTGGGCTTGGGGT yielded an ETS1 binding intensity of 1400.

What follows are sequences tested against RUNX1 (UniProt Q01196) (assay: RUNX1 binding intensity (PBM fluorescence), RUNX1 alone (arbitrary fluorescence units); higher = stronger binding). Conditions: RUNX1 concentration 2 nM; ETS1 concentration 0 nM.
Chain of RUNX1 (Q01196 whole entry): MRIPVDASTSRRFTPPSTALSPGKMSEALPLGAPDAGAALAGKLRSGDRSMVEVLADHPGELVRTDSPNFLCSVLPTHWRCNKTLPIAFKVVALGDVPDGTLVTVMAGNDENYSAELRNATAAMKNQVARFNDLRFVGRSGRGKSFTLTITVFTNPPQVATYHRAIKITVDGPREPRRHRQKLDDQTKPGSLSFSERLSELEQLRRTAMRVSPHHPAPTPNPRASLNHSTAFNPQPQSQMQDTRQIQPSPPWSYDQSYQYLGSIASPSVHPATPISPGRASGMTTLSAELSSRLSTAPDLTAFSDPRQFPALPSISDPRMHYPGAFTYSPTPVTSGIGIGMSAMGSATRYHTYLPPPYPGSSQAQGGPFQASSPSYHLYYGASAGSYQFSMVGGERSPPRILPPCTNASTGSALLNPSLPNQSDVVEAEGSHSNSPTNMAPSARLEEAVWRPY
Experimental: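 Cooperative gcPBM on 36-bp genomic probes with neighbouring ETS1 and RUNX1 sites. Recombinant human RUNX1 (2 nM) was incubated alone or with ETS1 (25 nM) and detected with anti-RUNX1 antibody plus Alexa488 secondary. Values are medians over 4 replicate spots; the RUNX1+ETS1 data were normalised to the RUNX1-only data. The probes sit in constant array flanks that are not printed.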
ATGGCGGAGCGGAAGTCCCAGCCACAACGCGAAAAG gave an RUNX1 binding intensity of 782. CCCACTGATAAGACAGGATGTGGTAAAGAAGCCAGC gave an RUNX1 binding intensity of 776. AGCCGCCACTTCCTGTCTCTGCGGGTGCATGCTCTT showed an RUNX1 binding intensity of 863. In the case of CCTGTACGGAAGCTACTCTGGTTTCATGTGGTTTCA, the RUNX1 binding intensity is reported as 904. Work on GCCACAGCCGGAAGCAGGCTGACCACAAGTGCTAAG yielded an RUNX1 binding intensity of 1310. For CCCTGGACGGGAAGCGGCGGCCAGATCCGCAAGCCC, the RUNX1 binding intensity was 808. With TACGTCACTTCCGGGCCGCCGTCCTGCGGGCAAGGG the RUNX1 binding intensity was 799. Sequence GGTTCTCTAGGGAGAGGATGTGGGTTTGTCTCTGGG has an RUNX1 binding intensity of 791. In the case of GTGCTAAGTGAGGAAGTGCAGTTTACCGCACGGTGG, the RUNX1 binding intensity is reported as 675. Sequence GAAGAGAAAGGAAACGGCTCGCGGTTTCTGGGGTTC has an RUNX1 binding intensity of 738. With CCTCGCCCCCTTCCGCACCCACCCCACCGCGCTCCG the RUNX1 binding intensity was 2040. GCGCAGGTCCCGGATGTTGCGGACAGTATGAGGCAA gave an RUNX1 binding intensity of 661. In the case of GGGGCTGGGAAAGGATGTGGTAAGGGCCAGTCAGTC, the RUNX1 binding intensity is reported as 749. TGGTGCCAAACATCCGCTAGCCACAGAAAAACCGAC showed an RUNX1 binding intensity of 826. In the case of GGGAGGCCCCATCCTGTGTGGCTGTGGCTTTTGCCT, the RUNX1 binding intensity is reported as 653. GTTCAGCGGACGGCTTCCTGCGGCTTGCTGGGGCCG showed an RUNX1 binding intensity of 724. For TTGACTCGGGAATGTCCGGTCGTGGTAAGCAGGGTG, the RUNX1 binding intensity was 683. GGCCGGGGGCAGGAAGCTGCGGCGCTGGCTCCCCCC was tested, and the RUNX1 binding intensity was 649. In the case of GATGGTGTCTTTTGGGGATGTGGGTTTGGGGGATGG, the RUNX1 binding intensity is reported as 835. CTTAGTGTTTGAGGATGTGGGTTTTACAATCAGATC showed an RUNX1 binding intensity of 769. Sequence CAACGGCGTAGCCGGAAGTCAGTGGTTTTCGCCCCA has an RUNX1 binding intensity of 721. AGTGGATAGCACTTCCTTCTCTTACCACAGTTCCTT was tested, and the RUNX1 binding intensity was 1020. For GCTGCAAGGCGGAAGCAGCGCGGTCGGACGGGCATG, the RUNX1 binding intensity was 721. In the case of CTGCCTTTCCTGCTAGGGTACAAACCACAGCCTTAG, the RUNX1 binding intensity is reported as 1360. In the case of GTGGGTTTAGGATATGGGTGTGGTTTCTAATTGTCT, the RUNX1 binding intensity is reported as 885. For CACCCTCAACTTCCTGACCCATAAACCACAAGCTAT, the RUNX1 binding intensity was 6110. In the case of AAGAGGAAGTCCCAAATTGCTTTTTAACCACCAACA, the RUNX1 binding intensity is reported as 849. ACAGAGAAGCTTCCTATTGTGGGATTCACCACCACC showed an RUNX1 binding intensity of 735. ACAAAGAAACCTACATCCTAAGCCACAGAATACAGC showed an RUNX1 binding intensity of 930. Sequence AAACCCTGAGTAATCGGAAGTGGTTAGGAGTGAGAG has an RUNX1 binding intensity of 816. Work on CACCTCAGCTTCCTGTGTAGCTGGGACCACAGGCAT yielded an RUNX1 binding intensity of 827. With GCCCAGTTCTCGCATCCGGTCTGCGGCGCGCTCGGG the RUNX1 binding intensity was 828. TTCATCTCTCACTTCCTGTGGTGACGGCTGACGGGG gave an RUNX1 binding intensity of 1030. Work on TGGAGTGAAGCGGCTTCCTTGCGGTTGTGTGCGTGT yielded an RUNX1 binding intensity of 1900. Sequence AGGCCTCGCTTCCTCTCCTGACCACACCCTGCAGCT has an RUNX1 binding intensity of 1160. CCTCCTCCAGACCATCCTGGAAACCACTGCCGTTCT showed an RUNX1 binding intensity of 1380. Sequence TGGAGAGCACAGGAAGTGGCCCACAGCCCAGGCCAA has an RUNX1 binding intensity of 766. AAAAAGCCGGATGTGAAGGCTGTGGTTCTCAACCCG showed an RUNX1 binding intensity of 745. With ATGTTTGGGGCCGGAAGTGGGTTGGAGGTGTGGCGG the RUNX1 binding intensity was 706. AGTTGGTTCCTTCCGGTGGGTTTGTGGGCTTGGGGT was tested, and the RUNX1 binding intensity was 763.
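For RUNX1 binding intensity (PBM fluorescence), RUNX1 alone in this document: Full-length recombinant human RUNX1 bound to double-stranded 36-bp genomic probes on a high-density microarray, scored as Alexa488 fluorescence per spot via anti-RUNX1 antibody, median of four replicate spots.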
